This is one part of a sample in which hits are shown more often than they occur.
HT1080-NT tox: qHTS for induction of synthetic lethality in tumor cells producing 2HG: qHTS for the HT-1080-NT fibrosarcoma cell line. HT-1080-NT fibrosarcoma viability, CellTiter-Glo ATP luminescence, 48 h. Potency, µM (doses to about 46.1 µM), for the others: top-dose activity, negative = less viability, most hits filed as cytotoxic. 360,000 compounds, 1.6% hits;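 note: NT is the 2HG producing partner of a matched IDH1 knockdown line; potency is the fitted concentration of half-maximal effect; 0% = DMSO-treated cells and -100% = media-only wells without cells; nearly all actives have a fitted effect of over 55% in size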
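A 48-hour cytotoxicity screen used HT-1080-NT cells plated 2 hours before compound delivery. ATP-based CellTiter-Glo luminescence measured viability, normalized to DMSO and no-cell controls.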
IL1B secr inh: qHTS for Inhibitors of Inflammasome Signaling: IL-1-beta AlphaLISA Primary Screen; THP-1 LPS/ATP IL-1B secretion, AlphaLISA, 16 h; stronger effect = lower value; activity change, % at 57.5 µM; AID 743279, 2014; 360,000 compounds, 4.7% hits; in the data active = activity change below about -50%; inconclusive = mostly about -30% to -49%
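Secreted IL-1B measured by AlphaLISA bead assay after 16 h compound exposure of THP-1 cells; compounds (final up to 57.5 uM) added 1 h before LPS (250 ng/mL) and ATP (1.25 mM) stimulation; lower signal means less secretion.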
TDP1 cell noCPT: qHTS for Inhibitors of human tyrosyl-DNA phosphodiesterase 1 (TDP1): qHTS in cells in absence of CPT. DT40 Tdp1-/- hTDP1 cells, no CPT, ATP luminescence, 48 h. Potency, µM (doses to about 46.2 µM), inactives show at the top dose activity change, negative = growth inhibition, usual class: inhibitors. 420,000 compounds, 15% hits; note: potency is the fitted concentration of half-maximal effect; nearly all actives have a fitted effect of over 55% in size
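Cells were dispensed at 400 per well, compounds added by pin tool, plates incubated ≥48 hr at 37 °C, then CellTiter-Glo added for 30 min at room temperature before luminescence reading. Line: DT40 Tdp1-/- complemented with hTDP1; camptothecin omitted.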
ALOX12 inh: Primary qHTS assay for inhibitors of human arachidonate 12S-lipoxygenase (ALOX12): Round 2 | purified 12hLO, xylenol orange hydroperoxide absorbance | Potency, µM (highest dose often 108 µM), without a hit: top-dose activity change, negative = inhibition, actives largely listed as inhibitors | Polyunsaturated fatty acid lipoxygenase ALOX12 (Homo sapiens), P18054 | 580,000 compounds, 1.1% hits; note: potency is the fitted concentration of half-maximal effect
Target sequence (P18054 whole entry, looked up): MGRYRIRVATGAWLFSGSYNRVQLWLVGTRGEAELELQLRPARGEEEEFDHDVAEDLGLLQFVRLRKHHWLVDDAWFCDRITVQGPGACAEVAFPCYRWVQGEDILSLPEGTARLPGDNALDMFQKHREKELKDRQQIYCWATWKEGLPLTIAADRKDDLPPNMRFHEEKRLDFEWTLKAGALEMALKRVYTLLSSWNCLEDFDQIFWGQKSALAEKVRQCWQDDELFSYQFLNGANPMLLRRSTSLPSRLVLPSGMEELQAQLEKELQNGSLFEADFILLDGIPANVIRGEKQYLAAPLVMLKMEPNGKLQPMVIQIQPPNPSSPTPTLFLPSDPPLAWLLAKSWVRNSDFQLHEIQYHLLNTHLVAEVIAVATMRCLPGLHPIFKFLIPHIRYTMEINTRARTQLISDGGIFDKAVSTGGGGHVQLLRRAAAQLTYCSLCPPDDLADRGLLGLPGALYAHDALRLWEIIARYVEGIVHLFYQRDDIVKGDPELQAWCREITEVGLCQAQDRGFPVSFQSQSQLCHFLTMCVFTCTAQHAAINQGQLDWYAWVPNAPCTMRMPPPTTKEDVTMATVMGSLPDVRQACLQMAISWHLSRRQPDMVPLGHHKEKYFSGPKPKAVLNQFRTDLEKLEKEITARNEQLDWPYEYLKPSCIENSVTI
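Purified human 12hLO (150 nM final) in 25 mM Hepes, 0.01% Triton X-100, pH 7.0 was preincubated 15 min at room temperature with compound. Then 40 uM arachidonic acid was added, 30 min. Hydroperoxide was read by Fe-XO absorbance ratio 573/405 nm.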
DT40 TDP1 CPT: qHTS for Inhibitors of human tyrosyl-DNA phosphodiesterase 1 (TDP1): qHTS in cells in presence of CPT; chicken DT40 Tdp1-/-;hTDP1 cells + 20 nM CPT, ATP luminescence, 48 h; Potency, µM (titrated, usually from 46.2 µM), without a hit: at the highest dose activity change, negative = growth inhibition, hits mostly inhibitors; 420,000 compounds, 12% hits; note: potency is the fitted concentration of half-maximal effect; nearly all actives have a fitted effect of over 55% in size
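Chicken DT40 Tdp1-/- cells stably complemented with human TDP1 were seeded at 400 cells/well in medium containing 20 nM camptothecin, exposed to pin-transferred compounds, and grown at 37 °C for at least 48 hr. Viability was read as ATP luminescence.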
HT1080 IDH1KD tx: qHTS for induction of synthetic lethality in tumor cells producing 2HG: qHTS for the HT-1080-IDH1KD cell line; Potency, µM (doses to about 46.1 µM), for inactives: top-dose activity, negative = toxicity, hits mostly cytotoxic; 360,000 compounds, 2% hits; HT-1080 IDH1 knockdown viability, ATP luminescence, 48 h;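 note: potency is the fitted concentration of half-maximal effect; 0% = DMSO wells and -100% = cell-free medium wells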
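Knockdown cells (IDH1KD HT-1080) received compounds 2 h after plating at 750 cells/well and were kept 48 h at 37 °C in 5% FBS RPMI. A CellTiter-Glo luminescence read gave % activity for curve fitting.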
* hit, by the source's call; ? = inconclusive; . = no result given; [ ] = remark or other dose. Unless noted, calls come from the whole dose curve; as a rule, active = well fitted curve in the direction sought with a large enough effect; inconclusive = small, poorly fitted or top-dose-only effect, or another doubt; inactive = no such curve, though single readings can be large; an effect the other way counts as inactive or inconclusive. Unless noted, % is set by controls: 0 for no effect and ±100 for the full control effect.

SMILES	HT1080-NT tox	IL1B secr inh	TDP1 cell noCPT	ALOX12 inh	DT40 TDP1 CPT	HT1080 IDH1KD tx
Cc1onc(-c2ccccc2)c1C(=O)Nc1ccc(S(=O)(=O)N2CCOCC2)cc1	0.0%	-0.8	23.1µM*	-3.4%	?	-3.1%
COc1ccc(S(=O)(=O)N2CCN(CC(=O)Nc3ccc(C)c(F)c3)CC2)cc1	-0.6%	-61.2*	18.4µM*	0.0%	?	-13.5%
Cc1noc2c(Nc3ccc(C(N)=O)cc3)cc(-c3cccnc3)nc12	.	.	.	5.1%[176 µM]	.	.
CCC(=O)OCCNc1cc(Sc2nccn2C)c2nonc2c1[N+](=O)[O-]	14.6µM*	-67.5*	2.31µM*	?	1.03µM*	?
Cc1cccc(C)c1NC(=O)C(c1cccs1)N(Cc1ccco1)C(=O)Cn1nnc2ccccc21 (centres undefined)	8.4%	-3.2	10.3µM*	10.5%	?	2.7%
Cc1ccc(-c2nn3c(-c4ccco4)nnc3c3ccccc23)cc1S(=O)(=O)NCC1CCCO1 (centres undefined)	1.6%	-26.0	5.8µM*	-10.8%	?	0.7%
Cc1cccc(NC(=O)c2cc(S(=O)(=O)N3CCCCC3)ccc2Cl)n1	1.5%	18.9	?	3.4%	-29.3%	-2.1%
CC12CCC(C/C1=N/O)C2(C)C (centres undefined)	2.7%	-6.5	1.5%	27.9%	-0.2%	4.0%
CN(C)CCCNC(=O)C[C@H]1C[C@H](C(=O)N2CCCCC2)[C@@]2(CCc3ccccc3)c3[nH]c4cc(-c5ccco5)ccc4c3CCN2C1=O	25.9µM*	-7.7	?	?	?	?
Cn1c(=O)[nH]c(=O)c2c1nc([N+](=O)[O-])n2Cc1ccccc1	2.59µM*	.	1.03µM*	167.0%	0.651µM*	3.26µM*
CC(OC(=O)c1ccc2c(c1)NC(=O)CS2)C(=O)c1ccc(F)cc1 (centres undefined)	-16.2%	-55.5*	-19.1%	-11.4%	-9.1%	-6.6%
CN(Cc1ccccc1C(F)(F)F)S(=O)(=O)c1cccc(C(F)(F)F)c1	.	.	.	7.7%	.	.
COc1ccc(C(=O)NCCc2csc(-c3ccc(Cl)cc3)n2)c(OC)c1	.	.	23.1µM*	?	?	.
COC(=O)c1cccc(COC(=O)c2ccc(C(C)=O)s2)c1	.	.	.	-16.9%	.	.
CN1CCN(c2ccc(CNC(=O)C3(C)Cc4c(-c5ccccc5)ccnc4O3)cc2)CC1 (centres undefined)	-8.3%	-22.0	20.6µM*	-5.6%	25.9µM*	-16.4%
CS(=O)(=O)N(CC(=O)N/N=C/c1cc2c(cc1Br)OCO2)c1ccccc1Br	-2.2%	?	14.6µM*	-19.3%	?	-12.1%
O=C(CS(=O)c1ccccc1[N+](=O)[O-])Oc1ccc(Br)cc1 (centres undefined)	-13.7%	-62.4*	-16.7%	-14.0%	-19.3%	-8.6%
OC(COC(c1ccc(F)cc1)c1ccc(F)cc1)CN1CCc2ccccc2C1 (centres undefined)	-1.9%	-72.4*	?	2.1%	?	-13.1%
COc1cc(/C=N/NC(=O)c2c(C)nc3ccc(Cl)cn23)cc(OC)c1OC	-7.4%	190.3	?	?	?	?
Cc1ccc(CN(Cc2ccco2)C(=O)c2cccc(C)c2)cc1	.	.	16.4µM*	-2.1%	14.6µM*	.
COc1ccc(CNC(=O)C2CCC(=O)N(C3CCCCCC3)C2)c(OC)c1 (centres undefined)	0.6%	12.1	8.2µM*	-6.5%	16.4µM*	6.6%
COc1ccc(-c2nc3c(c(=O)[nH]2)CCN(C(=O)c2ccc(OC)nc2)C3)cc1	.	.	.	26.6%	.	.
COc1ccc(NC2=NS(=O)(=O)C(c3ccccc3)=C2C)cc1Cl	.	.	.	19.9%	.	.
COc1cccc(CN2CCC(C(=O)N3CCCCCCNC(=O)CC3)CC2)c1	.	.	.	53.1%	.	.
Cc1ncoc1C(=O)NC1CCc2nn(CC3CC3)c(=O)n2CC1 (centres undefined)	.	.	.	43.7%	.	.
SMILES	HT1080-NT tox	IL1B secr inh	TDP1 cell noCPT	ALOX12 inh	DT40 TDP1 CPT	HT1080 IDH1KD tx
O=C1C=C(Nc2ccc(O)cc2)CC(c2ccco2)C1 (centres undefined)	?	12.4	23.1µM*	-12.7%	20.6µM*	?
CCOc1ccccc1NC(=O)C1Cc2ccccc2CN1S(C)(=O)=O (centres undefined)	-5.2%	20.9	-16.9%	0.0%	-0.1%	-8.4%
CC(C)(C)C(=O)/C=c1\s/c(=C\c2ccc(-c3ccc([N+](=O)[O-])cc3)o2)c(=O)n1CC(=O)NC(N)=O	-20.3%	40.2	23.1µM*	?	?	-15.3%
CC(C)NC(=O)C1CCCN(c2ncnc3c2nc2n3CCCCC2)C1 (centres undefined)	.	.	?	-18.8%	?	.
C=CCN1C(=O)[C@@H]2Cc3c([nH]c4ccccc34)C(c3ccc(O)cc3)N2C1=S (some centres undefined)	-24.6%	-11.3	16.4µM*	.	?	-7.2%
O=C(NCc1ccco1)C(c1cccs1)N(C(=O)C1COc2ccccc2O1)c1cccc(O)c1 (centres undefined)	-18.4%	-7.3	13µM*	?	23.1µM*	-19.2%
COc1ccc(NC(=O)c2nc3cc(C)c(C)cc3nc2N2CCOCC2)cc1	.	.	.	9.1%	.	.
CC1(C(=O)NS(=O)(=O)C2CC2)CCCN(C(=O)COc2ccccc2)C1 (centres undefined)	?	39.7	?	.	?	0.0%
CCOc1ccccc1/C=N/Nc1ccnc(=O)[nH]1	-15.5%	32.7	2.91µM*	?	5.17µM*	-0.5%
CCCCOc1ccc(C(O)(CCN2CCOCC2)c2ccccc2)cc1 (centres undefined)	1.1%	1.9	?	-17.3%	?	0.0%
Cc1cc(C)c2c(N)c(C(=O)c3ccc(Cl)cc3Cl)sc2n1	-11.5%	-1.5	18.4µM*	-18.7%	?	-8.6%
O=C(N/N=C/c1ccc2c(c1)OCO2)c1ccc2c(c1)OCCO2	?	-8.5	?	-9.4%	16.4µM*	23.1µM*
COC(=O)c1ccc(NC(=O)C(NC(=O)c2ccccc2)C(C)C)c(C)c1 (centres undefined)	.	.	.	-19.8%	.	.
CC(OC(=O)c1cc(Br)ccc1O)C(=O)Nc1ccc(S(=O)(=O)N2CCCC2)cc1 (centres undefined)	?	?	16.4µM*	-24.2%	?	?

Screens deposited in PubChem BioAssay by National Center for Advancing Translational Sciences (NCATS).
